Results filed as inconclusive are left out. Active and inactive are the calls of the source. Unless noted, calls follow the shape of the full dose curve.
Tests used:
[1] = Nuclear factor erythroid 2-related factor 2/antioxidant responsive element (Nrf2/ARE) small molecule agonists: qHTS cell viability counter screen in human keratinocytes (AID 1919968; active = well fitted curve in the direction sought with a large enough effect in the repeat runs; an effect the other way counts as inactive or inconclusive; also: nearly all actives have a fitted effect of over 55% in size; also: potency is read from the fitted curve at half-maximal effect)
Procedure, shortened: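 Cytotoxicity was multiplexed with the Nrf2/ARE luciferase assay in the same wells. Stably transfected HaCaT keratinocytes were treated with test compounds for 23 h at 37 C. Cell viability was then measured by CellTiter-Fluor fluorescence.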

[2] = Nuclear factor erythroid 2-related factor 2/antioxidant responsive element (Nrf2/ARE) small molecule agonists: luciferase reporter gene qHTS assay in human keratinocytes (AID 1919969); also: nearly all actives have a fitted effect of over 35% in size; also: potency is read from the fitted curve at half-maximal effect
[3] = target: Gonadotropin-releasing hormone receptor (Homo sapiens) (UniProt P30968); experiment: Human gonadotropin-releasing hormone receptor (GnRHR) small molecule agonists, calcium flux assay in GnRHR-HEK293 cells (AID 1920063); also: nearly all actives have a fitted effect of over 35% in size
Chain of Gonadotropin-releasing hormone receptor (Homo sapiens) (P30968 whole entry, looked up): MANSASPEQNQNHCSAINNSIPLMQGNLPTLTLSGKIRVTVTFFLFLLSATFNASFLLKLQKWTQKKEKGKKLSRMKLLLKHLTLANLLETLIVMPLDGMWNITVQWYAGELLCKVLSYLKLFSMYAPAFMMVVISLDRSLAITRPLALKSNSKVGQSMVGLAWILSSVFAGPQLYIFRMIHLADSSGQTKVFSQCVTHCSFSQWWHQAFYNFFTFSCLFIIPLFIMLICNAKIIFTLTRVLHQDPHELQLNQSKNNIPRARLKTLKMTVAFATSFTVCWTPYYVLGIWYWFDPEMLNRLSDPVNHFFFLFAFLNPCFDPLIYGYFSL
Procedure, shortened: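 Agonist activity was measured as intracellular calcium flux in HEK293 cells engineered to stably express human GnRHR. After dye loading for 1 hour at 37 C, compounds in DMSO were added and fluorescence was followed for 3 minutes.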

[4] = target: KiSS-1 receptor (Homo sapiens) (UniProt Q969F8); experiment: Human kisspeptin (KISS1R) small molecule agonists, calcium flux assay in KISS1R-HEK293 cells (AID 1920064; active = well fitted curve in the direction sought with a large enough effect in the repeat runs; an effect the other way counts as inactive or inconclusive)
Chain of KiSS-1 receptor (Homo sapiens) (Q969F8 whole entry, looked up): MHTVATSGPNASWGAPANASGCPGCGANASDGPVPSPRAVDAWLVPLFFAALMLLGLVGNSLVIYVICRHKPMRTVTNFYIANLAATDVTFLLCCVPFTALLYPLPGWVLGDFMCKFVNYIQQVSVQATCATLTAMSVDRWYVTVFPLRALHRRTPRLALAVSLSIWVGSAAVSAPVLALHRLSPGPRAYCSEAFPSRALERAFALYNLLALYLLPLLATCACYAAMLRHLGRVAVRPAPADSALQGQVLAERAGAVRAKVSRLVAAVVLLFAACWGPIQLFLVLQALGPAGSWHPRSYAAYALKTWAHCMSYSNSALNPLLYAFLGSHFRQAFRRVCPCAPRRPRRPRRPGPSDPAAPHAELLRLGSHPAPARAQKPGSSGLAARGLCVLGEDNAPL
Procedure, shortened: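 Agonist activity is monitored as intracellular calcium rise in engineered HEK293 cells carrying human KISS1R. Cells are dye-loaded for 1 h at 37 C before compound addition, and fluorescence is recorded for 3 min.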

[5] = G protein-coupled receptor (GPCR) small molecule agonists, calcium flux assay: HEK293 wild type cell line counter screen (AID 1920065)
Procedure, shortened: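 Seed cells, incubate 18 h (37 C, 5% CO2); add calcium dye, 1 h at 37 C; pin-transfer compounds, ATP control or DMSO; read fluorescence 480/540 nm each second for 3 min.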

[6] = p53 small molecule agonists, cell-based qHTS assay with human liver microsomes (AID 1963577);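 also: p53 response element beta-lactamase reporter cells with liver microsomes plus NADPH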
Procedure, shortened: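 16 h, 37 C exposure of p53RE-bla cells to compounds with human liver microsomes and NADPH (0.5 mg/mL final each); detection via LiveBLAzer mixture, 2 h dark at room temperature.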

[7] = p53 small molecule agonists, cell-based qHTS assay with rat liver microsomes (AID 1963578)
Procedure, shortened: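 With rat liver microsomes and NADPH present (0.5 mg/mL final each), p53RE-bla cells are treated with compound for 16 h at 37 C. LiveBLAzer detection mixture is then applied for 2 h at room temperature in the dark.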

[8] = p53 small molecule agonists, cell-based qHTS assay with human liver microsomes: qHTS cell viability counter screen (AID 1963579); also: nearly all actives have a fitted effect of over 45% in size; also: potency is read from the fitted curve at half-maximal effect
Procedure, shortened: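 In this multiplexed counter screen, the reporter plates were subsequently treated with CellTiter-Glo so that cell viability, reflected by luminescence, could be recorded for p53RE-bla cells dosed 16 h with compounds under microsomal activation (HLM and NADPH).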

[9] = p53 small molecule agonists, cell-based qHTS assay with rat liver microsomes: qHTS cell viability counter screen (AID 1963580); also: nearly all actives have a fitted effect of over 45% in size; also: potency is read from the fitted curve at half-maximal effect
Procedure, shortened: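 After the beta-lactamase ratio was read, CellTiter-Glo was added to the same wells and luminescence measured at 30 min; cells had been treated 16 h at 37 C with compounds, rat liver microsomes and NADPH (0.5 mg/mL final each).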

[10] = p53 small molecule agonists, cell-based qHTS assay: qHTS cell viability counter screen (AID 1963581); also: nearly all actives have a fitted effect of over 45% in size; also: potency is read from the fitted curve at half-maximal effect
Procedure, shortened: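 Viability was counter-screened in parallel with the p53 agonist reporter by measuring intracellular ATP luminescence in the same HCT-116 p53RE-bla wells after 16 h compound treatment at 37 C.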

[11] = target: 5-hydroxytryptamine receptor 2A (Homo sapiens) (UniProt P28223); experiment: 5-hydroxytryptamine receptor 2A (HTR2A) small molecule antagonists, cell-based qHTS assay (AID 1963586); also: nearly all actives have a fitted effect of over 45% in size; also: potency is read from the fitted curve at half-maximal effect
Chain of 5-hydroxytryptamine receptor 2A (Homo sapiens) (P28223 whole entry, looked up): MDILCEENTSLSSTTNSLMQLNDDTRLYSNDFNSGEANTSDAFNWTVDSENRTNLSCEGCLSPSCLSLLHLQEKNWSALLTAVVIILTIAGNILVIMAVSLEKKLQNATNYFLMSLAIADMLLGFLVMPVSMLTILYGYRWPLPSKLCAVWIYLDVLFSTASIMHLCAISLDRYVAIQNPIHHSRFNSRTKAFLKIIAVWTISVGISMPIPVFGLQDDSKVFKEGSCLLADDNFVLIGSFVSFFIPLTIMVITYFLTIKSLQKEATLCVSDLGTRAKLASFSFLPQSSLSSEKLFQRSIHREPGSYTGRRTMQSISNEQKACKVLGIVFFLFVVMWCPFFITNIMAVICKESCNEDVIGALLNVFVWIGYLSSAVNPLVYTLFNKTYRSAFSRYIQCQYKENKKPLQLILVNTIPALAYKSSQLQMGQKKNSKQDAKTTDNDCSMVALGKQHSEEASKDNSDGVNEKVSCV
Procedure, shortened: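 CHO cells stably expressing human HTR2A were plated for 18 h at 37 C, then loaded with calcium dye for 1 h. Compounds were preincubated 5 min at room temperature before DOI (4 nM solution) was added. Kinetic fluorescence was read for 3 min.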

[12] = target: 5-hydroxytryptamine receptor 2A (Homo sapiens) (UniProt P28223); experiment: 5-hydroxytryptamine receptor 2A (HTR2A) small molecule agonists, cell-based qHTS assay (AID 1963587); also: nearly all actives have a fitted effect of over 30% in size; also: potency is read from the fitted curve at half-maximal effect
Procedure, shortened: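 CHO cells stably expressing human HTR2A, plated 18 h, loaded with calcium dye 1 h at 37 C. Agonist mode: compounds added and intracellular calcium fluorescence recorded kinetically for 2 min at 1 sec intervals.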

[13] = target: Muscarinic acetylcholine receptor M1 (Homo sapiens) (UniProt P11229); experiment: Cholinergic receptor muscarinic 1 (CHRM1) small molecule antagonists, cell-based qHTS assay (AID 1963588); also: nearly all actives have a fitted effect of over 40% in size
Chain of Muscarinic acetylcholine receptor M1 (Homo sapiens) (P11229 whole entry, looked up): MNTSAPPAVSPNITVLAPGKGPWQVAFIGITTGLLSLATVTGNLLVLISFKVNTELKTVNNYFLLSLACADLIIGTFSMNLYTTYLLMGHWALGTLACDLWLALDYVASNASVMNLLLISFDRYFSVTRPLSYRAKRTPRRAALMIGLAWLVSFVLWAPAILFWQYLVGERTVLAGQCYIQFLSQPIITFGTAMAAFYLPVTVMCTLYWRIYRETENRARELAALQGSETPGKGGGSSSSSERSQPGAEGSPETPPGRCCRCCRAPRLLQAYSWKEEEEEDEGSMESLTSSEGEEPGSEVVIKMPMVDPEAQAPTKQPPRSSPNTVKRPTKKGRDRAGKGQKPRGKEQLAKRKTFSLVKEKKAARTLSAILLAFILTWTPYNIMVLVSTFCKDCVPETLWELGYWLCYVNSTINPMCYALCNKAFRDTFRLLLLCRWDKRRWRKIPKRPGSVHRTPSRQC
Procedure, shortened: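 Compounds were tested at 15 concentrations in three independent runs. Dye-loaded CHRM1-CHO cells were exposed 5 min at room temperature before stimulation by acetylcholine added at 50nM. Intracellular calcium was read kinetically on FDSS for 3 min.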

[14] = target: Muscarinic acetylcholine receptor M1 (Homo sapiens) (UniProt P11229); experiment: Cholinergic receptor muscarinic 1 (CHRM1) small molecule agonists, cell-based qHTS assay (AID 1963589); also: nearly all actives have a fitted effect of over 35% in size
Procedure, shortened: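 Cells were plated and incubated 18 h at 37 C/5% CO2, loaded with calcium dye for 1 h at 37 C, then treated with compounds in DMSO. Fluorescence was recorded kinetically at 1 sec intervals.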

[15] = target: D(2) dopamine receptor (Homo sapiens) (UniProt P14416); experiment: Dopamine D2 receptor (DRD2) small molecule agonists, cell-based qHTS assay (AID 1963594); also: nearly all actives have a fitted effect of over 35% in size
Chain of D(2) dopamine receptor (Homo sapiens) (P14416 whole entry, looked up): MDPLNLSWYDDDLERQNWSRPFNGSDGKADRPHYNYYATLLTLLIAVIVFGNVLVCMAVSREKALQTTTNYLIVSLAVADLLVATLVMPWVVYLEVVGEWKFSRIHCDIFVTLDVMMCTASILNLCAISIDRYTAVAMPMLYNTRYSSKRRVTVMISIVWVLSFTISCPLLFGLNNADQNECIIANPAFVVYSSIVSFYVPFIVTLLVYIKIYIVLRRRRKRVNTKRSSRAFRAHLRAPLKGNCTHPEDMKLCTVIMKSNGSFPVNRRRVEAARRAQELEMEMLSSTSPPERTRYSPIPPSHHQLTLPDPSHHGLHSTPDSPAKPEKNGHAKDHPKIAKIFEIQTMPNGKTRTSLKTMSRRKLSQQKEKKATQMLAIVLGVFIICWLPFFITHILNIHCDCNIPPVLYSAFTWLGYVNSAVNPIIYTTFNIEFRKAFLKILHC
Procedure, shortened: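 HEK293 cells stably expressing human DRD2, pre-treated with PDE inhibitor Ro20-1724 (0.1 mM final) and compound 10 min at room temperature, then stimulated with NKH477 (200nM […]) for 30 min. cAMP read by HTRF (665/620 nm).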

[16] = target: Beta-2 adrenergic receptor (Homo sapiens) (UniProt P07550); experiment: Adrenergic beta2 receptor (ADRB2) small molecule antagonists, cell-based qHTS assay (AID 1963592); also: series mostly up to about 92 µM; nearly all actives have a fitted effect of over 50% in size
Chain of Beta-2 adrenergic receptor (Homo sapiens) (P07550 whole entry, looked up): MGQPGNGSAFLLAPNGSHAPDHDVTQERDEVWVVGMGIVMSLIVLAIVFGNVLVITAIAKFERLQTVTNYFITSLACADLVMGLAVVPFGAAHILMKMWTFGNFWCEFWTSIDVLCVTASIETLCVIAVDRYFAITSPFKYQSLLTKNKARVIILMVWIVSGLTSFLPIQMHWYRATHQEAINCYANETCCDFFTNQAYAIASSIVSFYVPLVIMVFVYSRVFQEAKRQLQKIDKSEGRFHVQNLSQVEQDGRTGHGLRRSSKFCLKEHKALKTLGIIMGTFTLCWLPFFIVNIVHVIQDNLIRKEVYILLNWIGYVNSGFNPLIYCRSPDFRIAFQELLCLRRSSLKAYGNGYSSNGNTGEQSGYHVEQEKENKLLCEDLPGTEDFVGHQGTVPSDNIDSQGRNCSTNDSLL
Procedure, shortened: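 Assay format: CHO-ADRB2 cells, 18-20hr seeding at 37C/5% CO2, then compound plus 1nM isoproterenol agonist mix for 0.5hr RT. Homogeneous time-resolved fluorescence cAMP detection after 1hr, expressed as 665/615 nm ratio.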

[17] = target: D(2) dopamine receptor (Homo sapiens) (UniProt P14416); experiment: Dopamine D2 receptor (DRD2) small molecule antagonists, cell-based qHTS assay (AID 1963595; active = well fitted inhibition curve with a large enough effect in the signal ratio in the repeat runs, with a control signal flat; the % refers to the signal ratio)
Procedure, shortened: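 DRD2-HEK293; 0.1 mM Ro20-1724; cpd 10 min RT; NKH477 200 nM + quinpirole 12 nM, 30 min RT; HTRF cAMP (cAMP-d2/anti-cAMP cryptate), 665/620 nm ratio after 1 h.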

[18] = p53 small molecule agonists, cell-based qHTS assay (AID 1963582; active = well fitted activation curve with a large enough effect in the signal ratio in the repeat runs, not every such curve was filed as active; the % refers to the signal ratio)
Procedure, shortened: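 Cells carrying a p53-responsive bla reporter are treated with test compounds for 16 h at 37 C; beta-lactamase activity is then detected with LiveBLAzer B/G FRET substrate after 2 h at room temperature.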

[19] = cAMP Responsive Elements (CRE) small molecule agonists, cell-based qHTS assay (AID 1963590)
Procedure, shortened: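 Cells carrying a CRE-driven beta-lactamase reporter (HEK 293T) are seeded, incubated overnight (18 h), and treated with test compounds for 3 h at 37 C; reporter activity is then detected with a FRET substrate after 2 h at room temperature.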

[20] = cAMP Responsive Elements (CRE) small molecule antagonists, cell-based qHTS assay (AID 1963591; active = well fitted inhibition curve with a large enough effect in the signal ratio in the repeat runs, not every such curve was filed as active; the % refers to the signal ratio)
Procedure, shortened: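 Cells (CRE-bla HEK 293T, DMEM with 10% dialyzed FBS and 25 mM HEPES) are seeded and incubated 18 h. Compounds are added with NKH477 agonist at 0.25 uM final for 3 h, then FRET substrate for 2 h.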
% is scaled to controls: 0 for no effect and ±100 for the full control effect.

CC(C)(c1ccc(O)c(-c2ccccc2)c1)c1ccc(O)c(-c2ccccc2)c1
active: Potency [1] 13.7 µM | Potency [8] 18.2 µM | Potency [9] 20.4 µM | Potency [10] 20.4 µM | Potency [11] 18.8 µM
inactive: Potency [2] | Potency [3] | Potency [4] | Potency [5] | Potency [6] | Potency [7] | Potency [12] | Potency [13] | Potency [14] | Potency [15]

CCOC(=O)COc1cc(-c2nn(C)c(OC(F)F)c2Cl)c(F)cc1Cl
inactive: Potency [1] | Potency [2] | Potency [3] | Potency [4] | Potency [5] | Potency [6] | Potency [7] | Potency [8] | Potency [9] | Potency [10] | Potency [11] | Potency [12] | Potency [14] | Potency [16] | Potency [17]

CCOC(=O)CBr
inactive: Potency [1] | Potency [2] | Potency [3] | Potency [4] | Potency [5] | Potency [6] | Potency [7] | Potency [8] | Potency [9] | Potency [18] | Potency [11] | Potency [12] | Potency [13] | Potency [14] | Potency [19] | Potency [20] | Potency [16] | Potency [15] | Potency [17]

CCN(CCO)CCn1c(Cc2ccccc2)nc2c1c(=O)n(C)c(=O)n2C
inactive: Potency [1] | Potency [2] | Potency [3] | Potency [4] | Potency [5] | Potency [6] | Potency [7] | Potency [8] | Potency [9] | Potency [10] | Potency [11] | Potency [12] | Potency [13] | Potency [14] | Potency [19] | Potency [16] | Potency [15] | Potency [17]

Clc1c(Cl)c(Cl)c(Cl)c(Cl)c1Cl
inactive: activity change, negative = cytotoxicity [1] 1.8% [at 8.39 µM] | activity, positive = activation [2] 1.26% [at 8.39 µM] | activity change [3] -0.0134% [at 5.22 µM, active compounds read high] | activation [4] 2.59% [at 6.97 µM] | activation [5] 0.0562% [at 5.23 µM] | activation [6] -0.641% [at 5.99 µM] | activation [7] -0.077% [at 5.99 µM] | activity change, negative = cytotoxicity [8] -8.08% [at 5.99 µM] | activity change, negative = cytotoxicity [9] 3.81% [at 5.99 µM] | activity change, negative = cytotoxicity [10] 19.3% [at 5.99 µM] | activity, negative = inhibition [11] 3.79% [at 5.62 µM] | activation [12] -3.36% [at 7.02 µM] | activity, negative = inhibition [13] 4.33% [at 5.58 µM] | activation [14] 0.839% [at 6.97 µM] | activation [19] 0.371% [at 8.39 µM] | activity change, negative = inhibition [20] -9.17% [at 8.39 µM] | activity change, negative = inhibition [16] -5.22% [at 8.39 µM] | activation [15] -1.37% [at 8.39 µM] | activity change, negative = inhibition [17] -2.06% [at 8.38 µM]

CCC(C(N)=O)N1CCCC1=O (centres undefined)
inactive: Potency [1] | Potency [2] | Potency [3] | Potency [4] | Potency [5] | Potency [6] | Potency [7] | Potency [8] | Potency [9] | Potency [10] | Potency [11] | Potency [12] | Potency [13] | Potency [14] | Potency [19] | Potency [20] | Potency [16] | Potency [15] | Potency [17]

CC(=O)CN(CC(C)=O)N=O
inactive: Potency [1] | Potency [2] | Potency [3] | Potency [4] | Potency [5] | Potency [6] | Potency [7] | Potency [8] | Potency [9] | Potency [18] | Potency [11] | Potency [12] | Potency [13] | Potency [14] | Potency [19] | Potency [20] | Potency [16] | Potency [15] | Potency [17]

CCC(C)(NC(=O)c1cc(Cl)c(C)c(Cl)c1)C(=O)CCl (centres undefined)
active: Potency [1] 24.5 µM | Potency [2] 1.54 µM | Potency [12] 49.3 µM
inactive: Potency [3] | Potency [4] | Potency [5] | Potency [6] | Potency [7] | Potency [8] | Potency [9] | Potency [10] | Potency [13] | Potency [14] | Potency [16] | Potency [15]

Reference: PubChem BioAssay (Tox21)
